Experiments:
Assay in all cases: phenotypically active (imaging signature differs from DMSO and reproducible) at any of 0.3-9 uM (binary (1 = active, 0 = inactive)); higher = active
Details in all cases: treatment time: 24 h
[1] = tested on: A549-ACTB-RAB5A
Outline: (§1)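 Fifteen gene-edited A549, HepG2 and WPMY1 reporter lines (BFP segmentation plus GFP and RFP/FusionRed markers) were treated at 0.3, 1, 3 or 9 µM for 24 h, four wells each, then imaged live. Live-cell features per well were normalised to DMSO control wells. Deviation required ≥3 of 4 wells beyond the 95th percentile of DMSO Euclidean distances, and reproducibility required median replicate Pearson correlation above the 95th percentile of non-replicates. Phenotypic activity needed both criteria.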

[2] = tested on: A549-CANX-COX4
Outline: as §1

[3] = tested on: A549-GM130-SQSTM1
Outline: as §1

[4] = tested on: A549-TP53BP1-CLTA
Outline: as §1

[5] = tested on: A549-TUBA1B-RELA
Outline: as §1

[6] = tested on: HepG2-ACTB-RAB5A
Outline: as §1

[7] = tested on: HepG2-CANX-COX4
Outline: as §1

[8] = tested on: HepG2-GM130-SQSTM1
Outline: as §1

[9] = tested on: HepG2-TP53BP1-CLTA
Outline: as §1

[10] = tested on: HepG2-TUBA1B-RELA
Outline: as §1

[11] = tested on: WPMY1-ACTB-RAB5A
Outline: as §1

[12] = tested on: WPMY1-CANX-COX4
Outline: as §1

[13] = tested on: WPMY1-GM130-SQSTM1
Outline: as §1

[14] = tested on: WPMY1-TP53BP1-CLTA
Outline: as §1

[15] = tested on: WPMY1-TUBA1B-RELA
Outline: as §1

Measured: phenotypically active

CC(=O)[C@H]1CC[C@H]2[C@@H]3C=CC4=CC(=O)CC[C@@]4(C)[C@@H]3CC[C@]12C [dydrogesterone]
inactive: [1] 0 | [2] 0 | [3] 0 | [4] 0 | [5] 0 | [6] 0 | [7] 0 | [8] 0 | [9] 0 | [10] 0 | [11] 0 | [12] 0 | [13] 0 | [14] 0 | [15] 0

COc1ccc(CN(CCN(C)C)c2ccccn2)cc1 [mepyramine]
inactive: [1] 0 | [2] 0 | [3] 0 | [4] 0 | [5] 0 | [6] 0 | [7] 0 | [8] 0 | [9] 0 | [10] 0 | [11] 0 | [12] 0 | [13] 0 | [14] 0 | [15] 0

O=C1N[C@@H]2[C@@H](O)[C@@H](O)[C@H](O)[C@@H](CO)N2C1=O [Kifunensine]
inactive: [1] 0 | [2] 0 | [3] 0 | [4] 0 | [5] 0 | [6] 0 | [7] 0 | [8] 0 | [9] 0 | [10] 0 | [11] 0 | [12] 0 | [13] 0 | [14] 0 | [15] 0

C1CCN2C[C@@H]3C[C@@H](CN4CCCC[C@@H]34)[C@H]2C1 [Sparteine (-)]
inactive: [1] 0 | [2] 0 | [3] 0 | [4] 0 | [5] 0 | [6] 0 | [7] 0 | [8] 0 | [9] 0 | [10] 0 | [11] 0 | [12] 0 | [13] 0 | [14] 0 | [15] 0

CC(C)C(=O)SCCCCC[C@H](NC(=O)OC(C)(C)C)C(=O)NC12CC3CC(CC(C3)C1)C2
inactive: [1] 0 | [2] 0 | [3] 0 | [4] 0 | [5] 0 | [6] 0 | [7] 0 | [8] 0 | [9] 0 | [10] 0 | [11] 0 | [12] 0 | [13] 0 | [14] 0 | [15] 0

N=C(N)Nc1nc(CSCCC(=N)NS(N)(=O)=O)cs1 [famotidine]
inactive: [1] 0 | [2] 0 | [3] 0 | [4] 0 | [5] 0 | [6] 0 | [7] 0 | [8] 0 | [9] 0 | [10] 0 | [11] 0 | [12] 0 | [13] 0 | [14] 0 | [15] 0

Nc1ccc(O)c(C(=O)O)c1 [mesalazine]
inactive: [1] 0 | [2] 0 | [3] 0 | [4] 0 | [5] 0 | [6] 0 | [7] 0 | [8] 0 | [9] 0 | [10] 0 | [11] 0 | [12] 0 | [13] 0 | [14] 0 | [15] 0

C#C[C@]1(OC(C)=O)CC[C@H]2[C@@H]3CCC4=CC(=NO)CC[C@@H]4[C@H]3CC[C@@]21CC [norgestimate]
inactive: [1] 0 | [2] 0 | [3] 0 | [4] 0 | [5] 0 | [6] 0 | [7] 0 | [8] 0 | [9] 0 | [10] 0 | [11] 0 | [12] 0 | [13] 0 | [14] 0 | [15] 0

O=C1CCc2cc(OCCCCc3nnnn3C3CCCCC3)ccc2N1 [Cilostazol]
inactive: [1] 0 | [2] 0 | [3] 0 | [4] 0 | [5] 0 | [6] 0 | [7] 0 | [8] 0 | [9] 0 | [10] 0 | [11] 0 | [12] 0 | [13] 0 | [14] 0 | [15] 0

COc1cc2c3cc1Oc1cc(ccc1O)C[C@@H]1c4c(cc(OC)c(O)c4Oc4ccc(cc4)C[C@@H]3N(C)CC2)CC[N+]1(C)C [(+)-Tubocurarine chloride]
inactive: [1] 0 | [2] 0 | [3] 0 | [4] 0 | [5] 0 | [6] 0 | [7] 0 | [8] 0 | [9] 0 | [10] 0 | [11] 0 | [12] 0 | [13] 0 | [14] 0 | [15] 0

CC(=O)O[C@H]1C[C@@H]2CC[C@@H]3[C@H](CC[C@@]4(C)[C@H]3C[C@H]([N+]3(C)CCCCC3)[C@@H]4OC(C)=O)[C@@]2(C)C[C@@H]1N1CCCCC1 [vecuronium]
inactive: [1] 0 | [2] 0 | [3] 0 | [4] 0 | [5] 0 | [6] 0 | [7] 0 | [8] 0 | [9] 0 | [10] 0 | [11] 0 | [12] 0 | [13] 0 | [14] 0 | [15] 0

O=C1NC(=O)/C(=C\c2cccc(C(F)(F)F)c2)S1
inactive: [1] 0 | [2] 0 | [3] 0 | [4] 0 | [5] 0 | [6] 0 | [7] 0 | [8] 0 | [9] 0 | [10] 0 | [11] 0 | [12] 0 | [13] 0 | [14] 0 | [15] 0

From the supplement of paper PMC7411054
